# Compound activity deposited in PubChem BioAssay by National Center for Advancing Translational Sciences (NCATS).
# D1 potentiator = potentiators of human D1 dopamine receptor. HEK293 TREx D1 cells, calcium flux, dopamine EC20 potentiation. potentiation, % at 10 µM. 360,000 tested, 0.036% active; in the data active = potentiation above about 30%; note: 0% is about no effect
# D3 antag = blocks the human D3 dopamine receptor | P35462 | D3R cells, DiscoveRx beta-arrestin luminescence, antagonist mode; stronger effect = lower value | max response, negative = inhibition, % | 360,000 tested, 2.5% active; in the data active = max response below about -50%; inconclusive = no clear call, values can overlap the other calls; note: % is set by controls: 0 for no effect and ±100 for the full control effect
# Target sequence (P35462 whole entry, looked up): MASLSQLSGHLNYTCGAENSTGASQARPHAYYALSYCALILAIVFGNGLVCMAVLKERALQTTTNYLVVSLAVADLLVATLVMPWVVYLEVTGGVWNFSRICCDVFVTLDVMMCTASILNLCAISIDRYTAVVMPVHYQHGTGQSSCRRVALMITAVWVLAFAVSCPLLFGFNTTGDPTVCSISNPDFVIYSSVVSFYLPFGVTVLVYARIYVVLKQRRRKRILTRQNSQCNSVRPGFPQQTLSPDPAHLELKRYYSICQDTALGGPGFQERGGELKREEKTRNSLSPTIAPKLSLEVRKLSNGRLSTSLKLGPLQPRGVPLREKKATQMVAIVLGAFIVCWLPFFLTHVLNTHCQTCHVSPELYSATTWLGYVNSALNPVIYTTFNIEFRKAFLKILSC
#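 Cells plated overnight at 1500 cells/well, then exposed to library compounds with dopamine controls for 90 minutes at 37 degrees C. DiscoveRx reagent added for 30–60 minutes at room temperature; luminescence read, quantitative HTS format.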
# DRD3 agonist = D3 dopamine receptor (human) agonism. P35462. D3R DiscoveRx beta-arrestin cells, luminescence, 90 min. max activation, %. 410,000 tested, 0.58% active. AID 652048; in the data active = max activation above about 30%; note: 0% is about no effect
#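 Cells at 1500/well, incubated overnight, then treated with pinned compounds (dopamine as control) for 90 min at 37 degrees C. DiscoveRx reagent added for 30 - 60 minutes at room temperature; luminescence read.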
# D1 agonist = human D1 receptor agonism; P21728; activation, % at 2 µM; HEK293 T-REx D1 cells, calcium flux, agonist mode; 360,000 tested, 1% active; AID 504660; in the data active = activation above about 30%; note: 0% is about no effect
#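 Agonism was scored from calcium flux recorded over 180 s (1 read/s) after pintool compound addition, following a 10-cycle baseline. Cells were inducible force-coupled HEK293 TREx D1, plated overnight at 30 C and loaded with no-wash calcium dye.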
# D1 antagonist = human D1 dopamine receptor antagonism. HEK293 TREx D1 cells, calcium flux, dopamine EC80; stronger effect = lower value. P21728. activity change, negative = inhibition, % at 10 µM. AID 504652. 360,000 tested, 3.2% active; in the data active = activity change below about -30%; note: % is set by controls: 0 for no effect and ±100 for the full control effect
#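 Tetracycline-induced HEK293 Trex D1 cells, force-coupled to calcium, dye-loaded; compounds added and read 180 s, then EC80 dopamine added and calcium flux tracked kinetically another 180 s.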
# * hit, by the source's call; ? = inconclusive; nt = no result given; ! = not active in a repeat. Shown are actives, neighbours in structure and some others; about 6% of the full set was active somewhere.
SMILES,D1 potentiator,D3 antag,DRD3 agonist,D1 agonist,D1 antagonist
Cc1ccc(CN2C(=O)CCC2(C)c2nnnn2Cc2ccccc2)cc1 (stereo not drawn),nt,0,-2,nt,nt
Cc1cc(OCC(=O)Nc2ccc(S(=O)(=O)N3CCN(C)CC3)cc2)cc(C)c1Cl,-6,?,1,10,-70*
COc1ccc(C2N(c3ccc(Cl)cc3)C(=O)C3CCCN32)cc1 (stereo not drawn),0,10,6,3,-38*
CCN(CC)S(=O)(=O)c1ccc(C(=O)NNC(=O)C2COc3ccccc3O2)cc1 (stereo not drawn),nt,1,3,nt,nt
Cc1cccc(C)c1NC(=O)CSc1nnnn1-c1ccc(C(=O)O)cc1,-4,-79*,2,5,1
O=C(NCCCCc1ccccc1)C1CC(c2ccc(C(F)(F)F)cc2)=NO1 (stereo not drawn),-4,53,58*,12,-14
Cc1ccc(/C(=C\CN2CCCC2)c2cccc(/C=C/C(=O)O)n2)cc1,nt,nt,-11,nt,nt
COc1ccc(C(=O)N2CCCC(N3CCN(c4ccccc4OC)CC3)C2)c(OC)n1 (stereo not drawn),5,-19,-6,4,9
CCOC(=O)Cc1csc(NC(=O)Nc2cccc(OC)c2)n1,-4,23,-6,14,-33*
Cc1occc1-c1nnc(SCC(=O)Nc2nc3ccccc3s2)o1,2,-103*,24,2,17
c1ccc(-c2nnc(CN3CCN(C(c4ccccc4)c4ccccc4)CC3)o2)cc1,2,-56*,-10,6,3
CC12CCC(=O)N1C(C(=O)Nc1nccs1)CS2 (stereo not drawn),-3,8,79*,1,-12
CCn1nc(C(=O)NCC(c2cccs2)N2CCOCC2)c2ccccc2c1=O (stereo not drawn),-10,13,-6,3,-35*
CCn1c(-c2ccccc2)c(C(=O)CCl)c2ccccc21,-2,-20,2,4,3
COc1cc(NS(=O)(=O)c2cc3c(cc2C)n(C)c(=O)c(=O)n3C)cc(OC)c1,1,nt,4,1,-13
COc1ccc(NC(=O)CSc2nnc(-c3ccncc3)n2-c2ccccc2)cc1,-3,nt,-9,-2,7
COc1ccc(-c2oc3ncn4nc(COc5ccc(Cl)cc5)nc4c3c2-c2ccc(OC)cc2)cc1,3,nt,-1,6,29
COC[C@H](c1ccc(C(F)(F)F)cc1)N1CCN(C2(C)CCN(C(=O)c3c(C)ncnc3C)CC2)C[C@H]1C,nt,nt,13,nt,nt
COC(=O)[C@@]12C[C@@H](CC(=O)NCC3CCCCC3)C(=O)N(Cc3cccc4ccccc34)C1=CCC(C)(C)C2,nt,10,5,nt,nt
COc1cc2ccc(C=O)cc2cc1OC,nt,-21,-4,nt,nt
CCOc1ccc(NC(=O)C(C)Oc2ccc(C#N)cc2)cc1S(=O)(=O)N1CCCC1 (stereo not drawn),-4,?,-15,38*,0
Cc1ccc(CNC(=O)Cc2coc3cc(C)cc(C)c23)cc1,-1,nt,-4,6,-22
CC(=O)Nc1cc(-c2ccccc2CN(C)C)cn2c(-c3ccc(C(C)=O)cc3)cnc12,nt,15,2,nt,nt
N#CC(C#N)=c1ccc2c(c1)NC1(CCCCC1)N=2,0,-78*,-22,6,12
COc1ccnc(CS(=O)c2nc3ccc(OC(F)F)cc3[nH]2)c1OC (stereo not drawn),nt,nt,1,nt,nt
SMILES,D1 potentiator,D3 antag,DRD3 agonist,D1 agonist,D1 antagonist
COc1cccc2c1C(=O)c1ccc3ccccc3c1C2=O,-2,-15,3,1,-35*
CCN1C(=O)/C(=C/C=C2/Sc3ccccc3N2CCO)SC1=S,2,-28,-8,32*,7
O=C(NCC1CCCO1)c1[nH]c(C(F)(F)F)nc1-c1ccccc1 (stereo not drawn),nt,29,12,nt,nt
C=CCNCCCOc1ccc(C)cc1Br,-5,?,-31,6,22
COc1ccc(Nc2nc(-c3ccccc3)nc3ccccc23)c(OC)c1,-5,136,-6,3,10
CCOCCCN(Cc1ccco1)S(=O)(=O)c1csc(C(N)=O)c1,-9,2,2,1,-50*
O=C1CC(c2ccc(F)cc2)Sc2ccccc2N1 (stereo not drawn),-5,-13,-24,-2,-11
CCNC(=S)N(Cc1ccccc1)Cc1nc2ccccc2c(=O)[nH]1,-12,9,2,6,-31*
COc1cccc(NC(=O)CN2C=NS(=O)(=O)c3ccccc32)c1,1,nt,-20,1,0
CCc1ccc(Cn2c(CNS(=O)(=O)c3ccc4c(c3)CCCC4)nc3cccnc32)cc1,-3,nt,11,3,15
O=C1CC(C(=O)Nc2cccc3ccccc23)C2(CCCC2)O1 (stereo not drawn),2,-23,2,34*,17
COc1ccccc1C(c1nnnn1Cc1ccccc1)N1CCN(C2CCCC2)CC1 (stereo not drawn),3,-58*,-7,4,15
COCCn1c(=O)c2c(nc3n2CCCN3CCc2ccccc2)n(C)c1=O,1,14,102*,1,14
Cc1ccccc1-c1nnc(CN2CCN(c3ccccn3)CC2)o1,-3,nt,50*,6,-3
CC(C)(C)CC(=O)Nc1nnc(SCC(=O)Nc2ccccc2F)s1,-7,-19,-1,1,-40*
O=C(Nc1cccc(S(=O)(=O)N2CCOCC2)c1)c1cc([N+](=O)[O-])ccc1N1CCOCC1,0,-1,-10,0,-14
CC(=O)NC(c1ccc([N+](=O)[O-])cc1)c1c(O)ccc2ccccc12 (stereo not drawn),-8,-19,-4,16,-24
O=C(COC(=O)CCc1c[nH]c2ccccc12)NC(c1ccccc1)c1ccccc1,-1,5,39*,4,-11
O=C(NCCc1ccccc1)c1ccc(CSc2nc3cccnc3n2Cc2ccccc2F)cc1,-2,nt,-10,5,-7
Cc1cc(Nc2ccccc2)nc(-c2ccccc2O)n1,-3,11,4,4,-45*
COc1ccc(/C=C/C(=O)NC(=S)NCC2CCCO2)cc1 (stereo not drawn),-18,-3,-1,5,-48*
COc1ccc(C2Nc3ccccc3C(=O)N2Cc2ccccc2)cc1 (stereo not drawn),-4,?,-6,4,-39*
CCOC(=O)c1sc(NC(=O)c2ccc(Cl)s2)cc1C,-7,-10,-16,2,2
COc1cccc(-c2noc(C3CCCN(C(=O)CC(C)(C)C)C3)n2)c1 (stereo not drawn),-6,-6,0,2,-67*
CCCn1c(NC(=O)C2CCN(C(=O)c3ccccc3C)CC2)nc2ccccc21,-5,-16,-1,1,0
COc1ccc(Nc2cc(C(=O)NCCCN3CCN(c4ccc(OC)cc4)CC3)c3ccccc3n2)cc1,-3,nt,15,15,-3
O=C(NC1CCCCC1)C(CCc1ccccc1)N1CCOCC1 (stereo not drawn),nt,1,1,nt,nt
C/C(=N\NC(=O)C1CC1(c1ccccc1)c1ccccc1)c1cccc([N+](=O)[O-])c1 (stereo not drawn),-5,10,7,1,-77*
